Results reported in PubChem BioAssay AID588758 (Vanderbilt Specialized Chemistry Center, 2011).
Active and inactive are the calls of the source.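 How the source made its calls: active means compound cutting binding or function at one or more panel targets by over half; inactive means the rest.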

Assay: off-target binding across receptor and transporter panel, profiling panel, selectivity assay for M4 PAM project, biochemical, Ricerca panel, percent inhibition (AID 588758)
Settings: Ricerca radioligand binding panel, % inhibition, at 10 µM, stronger effect = higher value

With `Cc1nc2sc(C(=O)NCc3ccncc3)c(N)c2c(C)c1Cl` the inhibition (GABA-A flunitrazepam site binding) was 64%, the inhibition was 79% (active) and the inhibition (measured here: 5-HT2B receptor binding) was 74%. For the same molecule, the inhibition (measured here: 5-HT3 receptor binding) was 35%, the inhibition (measured here: Adenosine A3 binding) was 40% and the inhibition (measured here: Adrenergic beta2 binding) was 36%. It also gave an inhibition (measured here: GABA-B 1A binding) of 25%, an inhibition (measured here: Muscarinic M1 binding) of 9% and an inhibition (measured here: Muscarinic M2 binding) of 10%. The inhibition (measured here: Muscarinic M3 binding) was 14%, the inhibition (measured here: Norepinephrine transporter binding) was 35% and the inhibition (measured here: Serotonin transporter binding) was 3%. The inhibition (measured here: hERG channel binding) was 12%.
